Measurements reported in PubChem BioAssay (NCATS).
Inconclusive results are not listed. Where a call stands in place of a potency, no number is given. Active and inactive are the calls of the source. Calls come from the whole dose curve; as a rule, active = well fitted inhibition curve with a large enough effect; inconclusive = small, poorly fitted or top-dose-only effect; inactive = flat fitted curve, though single readings scatter.

What was measured:
Experiment in all cases: qHTS assay to identify novel small-molecules to repurpose for Merkel cell carcinoma treatment (AID 1296009); note: nearly all actives have a fitted effect of over 60% in size
MCC-13 = settings: MCC and control cell lines, CellTiter-Glo viability, 72 h; series mostly up to 46 µM
Procedure, shortened: (§1)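 Cell viability, measured as CellTiter-Glo luminescence, was normalized between DMSO and no-cell wells. The cells had been exposed to 8- or 11-point compound dilutions for 72 hr at 37 degree celsius.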

MCC-26 = settings: MCC and control cell lines, CellTiter-Glo viability, 72 h; series mostly up to 46 µM
Procedure, shortened: as §1

MKL-1 = settings: MCC and control cell lines, CellTiter-Glo viability, 72 h; series mostly up to 46 µM
Procedure, shortened: as §1

WaGa = settings: MCC and control cell lines, CellTiter-Glo viability, 72 h; series mostly up to 46 µM
Procedure, shortened: as §1

MKL-2 = settings: MCC and control cell lines, CellTiter-Glo viability, 72 h; series mostly up to 46 µM
Procedure, shortened: as §1

UISO = settings: MCC and control cell lines, CellTiter-Glo viability, 72 h; series mostly up to 46 µM
Procedure, shortened: as §1

NIH3T3 = settings: MCC and control cell lines, CellTiter-Glo viability, 72 h; at 44.8 µM (top of the series) unless noted
Procedure, shortened: as §1
Potency is the fitted concentration of half-maximal effect.

Structure (SMILES)	Potency (MCC-13)	Potency (MCC-26)	Potency (MKL-1)	Potency (WaGa)	Potency (MKL-2)	Potency (UISO)	outcome (NIH3T3)
Cc1ccc(C(C)(O)c2nc3ccccc3s2)c(C)c1 (stereo unspecified)	inactive	inactive	16.6 µM (active)	7.43 µM (active)	–	–	–
CC/C(=C(\c1ccccc1)c1ccc(OCCN(C)C)cc1)c1ccccc1	–	–	–	–	26.6 µM (active)	21.1 µM (active)	–
CC(=O)Oc1cc2c(s1)CCN(C(C(=O)C1CC1)c1ccccc1F)C2 (stereo unspecified)	inactive	inactive	11.8 µM (active)	10.5 µM (active)	10.5 µM (active)	–	–
CC=CC[C@@H](C)C(=O)[C@H]1C(=O)N[C@@H](C(C)C)C(=O)N(C)CC(=O)N(C)[C@@H](CC(C)C)C(=O)N[C@@H](C(C)C)C(=O)N(C)[C@@H](CC(C)C)C(=O)N[C@@H](C)C(=O)N[C@H](C)C(=O)N(C)[C@@H](CC(C)C)C(=O)N(C)[C@@H](CC(C)C)C(=O)N(C)[C@@H](C(C)C)C(=O)N1C	inactive	inactive	inactive	inactive	inactive	inactive	–
CC(C)C[C@H](CC(=O)O)C(=O)N[C@@H](Cc1c[nH]c2ccccc12)C(=O)N[C@@H](C)c1ccccc1	inactive	inactive	4.69 µM (active)	3.32 µM (active)	–	inactive	–
Cc1ccc(/C=N/NC(=O)c2ccccc2Oc2ccccc2)o1	inactive	inactive	inactive	inactive	inactive	inactive	–
CC(=O)OC1C(C)OC(Oc2c(-c3ccc(O)cc3)oc3cc(O)cc(O)c3c2=O)C(O)C1OC(C)=O (stereo unspecified)	inactive	inactive	–	–	–	inactive	–
Cc1c(O)cccc1C(=O)N[C@@H](CSc1ccccc1)[C@H](O)CN1C[C@H]2CCCC[C@@H]2C[C@@H]1C(=O)NC(C)(C)C	inactive	–	inactive	–	inactive	–	–
COC(=O)C1=CO[C@@H](O)[C@@H]2C(CO)=CC[C@@H]12	inactive	inactive	–	–	9.35 µM (active)	–	inactive
Oc1ccc(C2=Cc3ccc(O)cc3OC2)cc1	10.5 µM (active)	20.9 µM (active)	2.96 µM (active)	2.35 µM (active)	–	–	–
CN(C[C@@H]1COCCO1)S(=O)(=O)Nc1ccc2ccc3ncc(-c4cnn(C)c4)cc3c(=O)c2c1	inactive	–	inactive	inactive	–	–	–
COc1cc2ncnc(Nc3ccc(F)c(Cl)c3)c2cc1OCCCN1CCOCC1	–	inactive	–	–	13.3 µM (active)	26.6 µM (active)	–
O=C(NOCC(O)CO)c1cc(Br)c(F)c(F)c1Nc1ccc(I)cc1F (stereo unspecified)	–	–	inactive	inactive	inactive	inactive	–
Nc1nc(F)nc2c1ncn2[C@@H]1O[C@H](COP(=O)(O)O)[C@@H](O)[C@H]1O	–	inactive	–	14.8 µM (active)	–	13.2 µM (active)	–
COc1ccc(C2CC(c3ccccc3)=NN2c2ccc(S(N)(=O)=O)cc2)cc1 (stereo unspecified)	inactive	inactive	inactive	inactive	inactive	–	–
CCC(=O)NC[C@H](Cc1ccc(OCCc2nc(-c3ccccc3)oc2C)cc1)NC(C)=CC(=O)c1ccc(C(F)(F)F)cc1	inactive	inactive	7.43 µM (active)	4.69 µM (active)	–	–	–
C[C@]12CCC3c4ccc(O)cc4CCC3C1CCC2=O (stereo partly specified)	inactive	inactive	inactive	inactive	inactive	–	–
CC(C)(C)NC(=O)Nc1cccc(Nc2ncc(F)c(NC(C)(C)CO)n2)c1	inactive	inactive	–	–	inactive	inactive	–
Clc1cc(Cl)cc(CNc2ncncc2-c2ccc3c(c2)OCO3)c1	inactive	inactive	–	–	inactive	–	–
Cc1nc(N)sc1-c1ccnc(Nc2ccc(N3CCOCC3)cc2)n1	–	inactive	–	–	inactive	–	–
CC(=O)N(C)C1(c2ccccc2)CCN(CCC[C@]2(c3ccc(Cl)c(Cl)c3)CCCN(C(=O)c3ccccc3)C2)CC1	inactive	inactive	inactive	inactive	20.9 µM (active)	–	–
O=C(O)[C@H]1O[C@H](Oc2cc3oc(-c4ccccc4)cc(=O)c3c(O)c2O)[C@H](O)[C@@H](O)[C@H]1O	inactive	inactive	inactive	inactive	–	inactive	–
O=C(NCc1ccncc1)C12C[C@H]3C[C@@H](C1)CC(c1ccc(Cl)cc1)(C3)C2	inactive	inactive	–	–	inactive	–	–
Clc1ccc(C(c2ccc(Cl)cc2)n2cc[n+](CC(OCc3ccc(Cl)cc3Cl)c3ccc(Cl)cc3Cl)c2)cc1 (stereo unspecified)	inactive	–	20.9 µM (active)	–	10.5 µM (active)	–	–
CC(C)C(=O)Nc1ncc(-c2cc(C(F)F)nn2-c2c(Cl)cccc2Cl)s1	–	–	inactive	inactive	–	–	–
